The results in this text go back to PubChem BioAssay (NCI).

A short description of test [1]: NCI Yeast Anticancer Drug Screen. Data for the rad50 strain (AID 155).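 Note: 0% = growth of vehicle-only cultures of the same strain.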 To be noted: S. cerevisiae rad50 strain growth inhibition, stronger effect = higher value. The method in brief: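 Growth of the mutant yeast was measured after compound exposure and referenced to vehicle-treated cultures.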
Test [2] is described as follows: NCI Yeast Anticancer Drug Screen. Data for the mec2-1 strain (AID 157). To be noted: S. cerevisiae mec2-1 strain, stronger effect = higher value. The method in brief:
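Vehicle-treated cultures served as reference for growth inhibition of compound-exposed mec2-1 yeast.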

Test [3] can be described thus: NCI Yeast Anticancer Drug Screen. Data for the sgs1 mgt1 strain (AID 161).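 Note: 0% = growth of cultures given vehicle only.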 The note with it: S. cerevisiae sgs1 mgt1 strain, stronger effect = higher value. The gist of the method: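 Genetically altered yeast, compound exposure, growth inhibition relative to vehicle.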
Test [4] can be described thus: NCI Yeast Anticancer Drug Screen. Data for the cln2 rad14 strain (AID 165).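 Note: 0% = growth equal to vehicle treated cultures.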 The note with it: S. cerevisiae cln2 rad14 strain, stronger effect = higher value. The gist of the method: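 Each compound was tested on cln2 rad14 yeast. Inhibition of growth was calculated against vehicle-exposed controls.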
Test [5] can be described thus: NCI Yeast Anticancer Drug Screen. Data for the bub3 strain (AID 167). The note with it: S. cerevisiae bub3 mutant strain, stronger effect = higher value. The gist of the method:
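Whole-cell yeast assay. The mutant strain was incubated with compounds, and growth inhibition was determined by comparison with vehicle-treated cells.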

Test [6] can be described thus: NCI Yeast Anticancer Drug Screen. Data for the mlh1 rad18 strain (AID 175). To be noted: S. cerevisiae mlh1 rad18 strain growth inhibition, stronger effect = higher value. The gist of the method: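 Vehicle-treated cultures served as the reference for growth inhibition in a yeast strain carrying DNA damage repair alterations exposed to each compound.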
Setting [7] is: at 5.0 µM (retest, dose inferred, filed as 0.5).
Where [8] appears, read: at 50.0 µM (retest, dose inferred, filed as 5.0).

About 79,000 compounds went through this panel and 15% of them were active in at least one assay; those are over-represented in the sample as a whole. Unmarked numbers belong to inactive results. Activity calls are given as the source filed them. Cut-off read from the data, not from the text of the source: active = growth inhibition above about 70%; inactive = the rest.

Turning to `C[Si](C)(C)C1=C([Si](C)(C)C)C(Cl)(Cl)C1=O`, the growth inhibition was 10% in test [1] (setting [7]); 32% in test [1] (setting [8]); 12% in test [1] (at 50.0 µM); 12% in test [2] (setting [7]); 17% in test [2] (setting [8]); 9.35% in test [2] (at 50.0 µM). In addition, the growth inhibition in test [3] (setting [7]) is 20%; in test [3] (setting [8]), 49%; in test [3] (at 50.0 µM) it was 72.2% (active); in test [4] (setting [7]) it was 6%; in test [4] (setting [8]) it was 40%; in test [4] (at 50.0 µM), 45.5%. The growth inhibition was 16% in test [5] (setting [7]); 33% in test [5] (setting [8]); 29.2% in test [5] (at 50.0 µM); 18% in test [6] (setting [7]); 38% in test [6] (setting [8]); 32.4% in test [6] (at 50.0 µM).
Take `O=S(=O)(NC1CCCCC1)c1ccc2c(c1)OCCOCCOCCOCCO2`: the growth inhibition in test [1] (setting [7]) was 7%; in test [1] (setting [8]) it was 22%; in test [1] (at 50.0 µM), 40.3%; in test [2] (setting [7]) it was 9%; in test [2] (setting [8]), 37%; in test [2] (at 50.0 µM) it was 23.8%. For the same compound, the growth inhibition in test [3] (setting [7]) was 0%; in test [3] (setting [8]) it was 63%; in test [3] (at 50.0 µM) it was 70.7% (active); in test [4] (setting [7]), -7%; in test [4] (setting [8]), 39%; in test [4] (at 50.0 µM), 36%. Also, the growth inhibition in test [5] (setting [7]) was -24%; in test [5] (setting [8]), 53%; in test [5] (at 50.0 µM) it was 73.2% (active); in test [6] (setting [7]) it was 5%; in test [6] (setting [8]), 31%; in test [6] (at 50.0 µM), 65.5%.
As for `O=C(O)C(O)Cc1ccc(O)cc1` (stereo not given), the growth inhibition in test [1] (setting [7]) is -150%; in test [1] (setting [8]), -144%; in test [1] (at 50.0 µM) it was -3.2%; in test [2] (setting [7]) it was -46%; in test [2] (setting [8]), -51%; in test [2] (at 50.0 µM) it was 1.1%. For the same compound, the growth inhibition was -61% in test [3] (setting [7]); -61% in test [3] (setting [8]); 3.7% in test [3] (at 50.0 µM); -62% in test [4] (setting [7]); -69% in test [4] (setting [8]); 39.2% in test [4] (at 50.0 µM). Besides, the growth inhibition is -70% in test [5] (setting [7]); -86% in test [5] (setting [8]); -13.3% in test [5] (at 50.0 µM); -140% in test [6] (setting [7]); -122% in test [6] (setting [8]); -6.4% in test [6] (at 50.0 µM).
Turning to `NC(=S)c1cccc(OCCCOc2ccccc2)c1`, the growth inhibition is 2% in test [1] (setting [7]); 4% in test [1] (setting [8]); 99.2% (active) in test [1] (at 50.0 µM); 0% in test [2] (setting [7]); 14% in test [2] (setting [8]); 99.6% (active) in test [2] (at 50.0 µM). Moreover, the growth inhibition in test [3] (setting [7]) was 11%; in test [3] (setting [8]), 17%; in test [3] (at 50.0 µM), 98.7% (active); in test [4] (setting [7]) it was -8%; in test [4] (setting [8]), 1%; in test [4] (at 50.0 µM), 98.2% (active). The growth inhibition in test [5] (setting [7]) was 6%; in test [5] (setting [8]) it was 13%; in test [5] (at 50.0 µM), 99.5% (active); in test [6] (setting [7]), 4%; in test [6] (setting [8]), 30%; in test [6] (at 50.0 µM), 99.3% (active).
In the case of `CCc1ccc(/C=C/c2ccc([N+](=O)[O-])cc2)nc1`, the growth inhibition in test [1] (setting [7]) was 0%; in test [1] (setting [8]), 68%; in test [1] (at 50.0 µM), 62.2%; in test [2] (setting [7]), -5%; in test [2] (setting [8]), 41%; in test [2] (at 50.0 µM), 40.6%. In addition, the growth inhibition in test [3] (setting [7]) was -5%; in test [3] (setting [8]), 42%; in test [3] (at 50.0 µM), 33.5%; in test [4] (setting [7]) it was 6%; in test [4] (setting [8]), 39%; in test [4] (at 50.0 µM), 7.1%. Also, the growth inhibition in test [5] (setting [7]) was -5%; in test [5] (setting [8]), -8%; in test [5] (at 50.0 µM), 45.9%; in test [6] (setting [7]), 3%; in test [6] (setting [8]), 44%; in test [6] (at 50.0 µM), 69.5%.
With `O=C(O)c1nc2cc(C(F)(F)F)ccc2nc1Nc1ccc(Cl)c(Cl)c1`, the growth inhibition in test [1] (setting [7]) was 23%; in test [1] (setting [8]), 77% (active); in test [1] (at 50.0 µM), 86% (active); in test [2] (setting [7]), 19%; in test [2] (setting [8]), 90% (active); in test [2] (at 50.0 µM), 80.3% (active). Also, the growth inhibition in test [3] (setting [7]) is -16%; in test [3] (setting [8]), 52%; in test [3] (at 50.0 µM), 48.8%; in test [4] (setting [7]), -7%; in test [4] (setting [8]) it was 85% (active); in test [4] (at 50.0 µM) it was 76.5% (active). For the same compound, the growth inhibition in test [5] (setting [7]) was 16%; in test [5] (setting [8]) it was 64%; in test [5] (at 50.0 µM), 55.1%; in test [6] (setting [7]), 19%; in test [6] (setting [8]), 87% (active); in test [6] (at 50.0 µM), 79.1% (active).
With `CN=C(N)N/N=C(\C)c1ccc2c(c1)Cc1cc(Cl)ccc1-2`, the growth inhibition in test [1] (setting [7]) is 34%; in test [1] (setting [8]), 37%; in test [1] (at 50.0 µM), 98.8% (active); in test [2] (setting [7]), 16%; in test [2] (setting [8]), 38%; in test [2] (at 50.0 µM), 97% (active). Also, the growth inhibition in test [3] (setting [7]) was 13%; in test [3] (setting [8]), 97% (active); in test [3] (at 50.0 µM), 98.7% (active); in test [4] (setting [7]), 8%; in test [4] (setting [8]), 56%; in test [4] (at 50.0 µM), 93.1% (active). Also, the growth inhibition in test [5] (setting [7]) is 7%; in test [5] (setting [8]) it was 90% (active); in test [5] (at 50.0 µM), 98.7% (active); in test [6] (setting [7]), 9%; in test [6] (setting [8]) it was 97% (active); in test [6] (at 50.0 µM) it was 98.5% (active).
On to `O=C(O)CC1c2ccc3ccccc3c2CCC1c1ccccc1` (stereo not given), for which the growth inhibition in test [1] (setting [7]) was 74% (active); in test [1] (setting [8]), 99% (active); in test [1] (at 50.0 µM), 99.6% (active); in test [2] (setting [7]) it was 44%; in test [2] (setting [8]), 99% (active); in test [2] (at 50.0 µM), 99.6% (active). Further, the growth inhibition in test [3] (setting [7]) is 68%; in test [3] (setting [8]), 99% (active); in test [3] (at 50.0 µM) it was 99.7% (active); in test [4] (setting [7]), 34%; in test [4] (setting [8]), 99% (active); in test [4] (at 50.0 µM) it was 99.5% (active). The growth inhibition in test [5] (setting [7]) was 30%; in test [5] (setting [8]), 99% (active); in test [5] (at 50.0 µM), 99.5% (active); in test [6] (setting [7]), 78% (active); in test [6] (setting [8]), 99% (active); in test [6] (at 50.0 µM), 99.5% (active).
As to `O=C1Nc2ccc([N+](=O)[O-])c3c([N+](=O)[O-])ccc1c23`, the growth inhibition in test [1] (setting [7]) is 4%; in test [1] (setting [8]), 82% (active); in test [1] (at 50.0 µM), 79% (active); in test [2] (setting [7]), 11%; in test [2] (setting [8]), 81% (active); in test [2] (at 50.0 µM), 47.4%. The growth inhibition is 3% in test [3] (setting [7]); 88% (active) in test [3] (setting [8]); 57.5% in test [3] (at 50.0 µM); 0% in test [4] (setting [7]); 39% in test [4] (setting [8]); 69.8% in test [4] (at 50.0 µM). Further, the growth inhibition is 2% in test [5] (setting [7]); 70% (active) in test [5] (setting [8]); 34.2% in test [5] (at 50.0 µM); 47% in test [6] (setting [7]); 94% (active) in test [6] (setting [8]); 90.7% (active) in test [6] (at 50.0 µM).
`[Cl-].[La+3].[O-]/N=C(\c1ccccc1)c1ccccn1.[O-]/N=C(\c1ccccc1)c1ccccn1.[O-]/N=C(\c1ccccc1)c1ccccn1`: the growth inhibition was 42% in test [1] (setting [7]); 63% in test [1] (setting [8]); 63.3% in test [1] (at 50.0 µM); 25% in test [2] (setting [7]); 60% in test [2] (setting [8]); 40.2% in test [2] (at 50.0 µM). In addition, the growth inhibition in test [3] (setting [7]) was 31%; in test [3] (setting [8]) it was 68%; in test [3] (at 50.0 µM) it was 43.2%; in test [4] (setting [7]), 21%; in test [4] (setting [8]), 34%; in test [4] (at 50.0 µM), 43.5%. Moreover, the growth inhibition in test [5] (setting [7]) was 42%; in test [5] (setting [8]), 90% (active); in test [5] (at 50.0 µM), 67.3%; in test [6] (setting [7]), 43%; in test [6] (setting [8]), 68%; in test [6] (at 50.0 µM) it was 59.2%.
